Data from ChEMBL document CHEMBL3988442, “University of Dundee, Small-Polar-MMV Screening Library” (2021).

Each compound was assayed against AMP-activated protein kinase, AMPK (Homo sapiens) (UniProt P54646+O43741+P54619+Q9UGJ0+Q9Y478+Q13131+Q9UGI9) (assay: AMP-dependent Kinase enzyme assay. An in vitro enzyme assay that detects ADP turnover that is directly proportional to AMPK activity. This uses naive AMPK that is activated during the assay with MK-8722). Conditions: 30 µM.
Format: functional
Set-up: scale not given: direction of the effect not stated beside the values
Compound Cc1cnc(C(=O)N2CC(=O)N(c3ccccc3Cl)CC2C)cn1 (stereo not given) has a Percent Effect of 12.5%.
CCn1nc(C(C)C)cc1C(=O)NCC1CCCN(c2ccccn2)C1 (stereo not given) gave a Percent Effect of 6.64%.
CCc1nc(C)c(CC(=O)N2CCC3(CC2)OCCCC3OC)c(=O)[nH]1 (stereo not given) gave a Percent Effect of -123%.
Cc1cccc(N2CCN(C(=O)CNCCn3cc(C)cn3)CC2)c1 gave a Percent Effect of -4.92%.
With O=C1CN([C@@H]2CC[C@@H](NS(=O)(=O)c3ccccc3F)[C@H]2O)CCN1 the Percent Effect was -4.46%.
Work on CC(C)c1nc(CN(C)S(=O)(=O)c2cccs2)cs1 yielded a Percent Effect of 4.38%.
Compound CC(C)OCCS(=O)(=O)N1CCN(Cc2cccn2C)CC1 has a Percent Effect of -4.58%.
Work on Cc1nn(C)cc1C(=O)N1CCCn2nc(CN3CC[C@H](F)C3)cc2C1 yielded a Percent Effect of 2.32%.
In the case of CC(C)(C)c1ccc(-n2ncc3c2CCCC3N)cc1 (stereo not given), the Percent Effect is reported as 5.4%.
Compound CCCN1CCC(N2CCC(Cn3cc(CC(C)O)nn3)CC2)CC1 (stereo not given) has a Percent Effect of -7.12%.
With CN1CC(C(=O)NCCc2ccc(F)c(Br)c2)CC1=O (stereo not given) the Percent Effect was 5.17%.
In the case of Cc1oc(-c2ccco2)nc1CN1CCc2cnc(C(C)C)nc2C1, the Percent Effect is reported as -25.9%.
With CN(CC(=O)NCC1CCCCC1)S(=O)(=O)c1cccnc1 the Percent Effect was -4.46%.
Compound Cc1cnc2c(C(=O)N3CCCC(OCc4ccccn4)C3)cnn2c1 (stereo not given) has a Percent Effect of 4.92%.
Compound Cc1cc(=O)n2nc(Oc3cc(Cl)cc(Cl)c3)sc2n1 has a Percent Effect of -4.19%.
O=C(NCc1csc2ccc(Cl)cc12)c1cc2n(n1)CCNC2 was tested, and the Percent Effect was 10.6%.
CN(C)c1nc2sc(C(=O)N3CCN(C(=O)OC(C)(C)C)CC3)cc2s1 gave a Percent Effect of 63.5%.
Compound CCNC(=O)C1CCN(Cc2ccccc2OCC(F)(F)F)CC1 has a Percent Effect of -3.27%.
For Cc1ccc2c(C(=O)N(C)C)cc(-c3cnn(CCO)c3)nc2c1C, the Percent Effect was 7.33%.
With NC(=O)c1ccc(N2CCN(CCCc3cn[nH]c3)CC2)cc1 the Percent Effect was -7.64%.
Work on O=C(Cc1c[nH]c(=O)[nH]c1=O)N1CCCCC1CCc1ccccc1 (stereo not given) yielded a Percent Effect of -1.5%.
For Cc1ccccc1Oc1ncccc1CNC(=O)Cn1cccnc1=O, the Percent Effect was -5.58%.
Cc1cc(C[S+]([O-])Cc2ccccc2F)no1 (stereo not given) showed a Percent Effect of 13.9%.
Compound CSc1nccc(N2CCC(NCc3ccc4c(c3)OCO4)CC2)n1 has a Percent Effect of 15%.
In the case of Cc1cc(F)ccc1N1CCCC(NC(=O)CCc2ccncc2)C1 (stereo not given), the Percent Effect is reported as 14.9%.
For O=C(CCC1CCCN(C(=O)CCN2CCCCO2)C1)N1CCCC1 (stereo not given), the Percent Effect was -2.7%.
For CN(Cc1cccs1)Cc1nnsc1Cl, the Percent Effect was 12.6%.
O=C(Nc1ccccc1OCCc1ccccn1)N1CC[C@@H](O)C1 gave a Percent Effect of 8.55%.
C[C@@H]1CN(Cc2nc(C(N)=O)no2)CC[C@@]1(O)C1CC1 was tested, and the Percent Effect was 0.276%.
In the case of CCn1cc(CN2CCC(c3ncc(Cl)cc3S(C)(=O)=O)CC2)c(C)n1, the Percent Effect is reported as 4.95%.
CC(CN1CCOCC1)NC(=O)N1CCN(S(C)(=O)=O)CC1 (stereo not given) showed a Percent Effect of 8.74%.
CCCN(CC(F)(F)F)S(=O)(=O)c1cc(C(N)=O)n(C)c1 gave a Percent Effect of -4.23%.
With NC(=O)C1CCN(c2ccc(C(=O)N3CCc4ccccc43)cn2)C1 (stereo not given) the Percent Effect was 6.03%.
CC(C)c1noc(C(C)N2CCC(c3nc4ccccc4o3)CC2)n1 (stereo not given) showed a Percent Effect of 0.506%.
Work on N#Cc1cccnc1NCc1cccnc1N1CCCCC1 yielded a Percent Effect of 7.89%.
CCOC(=O)C1(NC(=O)CCNc2cc(C)ccc2OC)CCCCC1 was tested, and the Percent Effect was 6.8%.
CCNC(=O)[C@@H]1C[C@H](N)CN1c1cc(C(F)(F)F)nc(N(C)C)n1 gave a Percent Effect of -12%.
COc1ccc2c(c1)CCCC2CC(=O)NCC(=O)O (stereo not given) was tested, and the Percent Effect was 3.73%.
Cc1noc(CCCC(=O)N2CSCC2C(=O)NCC2CC2)n1 (stereo not given) showed a Percent Effect of -0.369%.
Compound O=C(Nc1ccc(I)cc1C(=O)NCCN1CCOCC1)c1ccco1 has a Percent Effect of 12.6%.
